# Rows were chosen to be rich in hits. Some 4.1% of all compounds tested hit in one or more screens of this group.
# ssDAF-12 act: S. stercoralis DAF-12 activation, primary screen; activation, % at 6.8 µM; HEK293 ssDAF-12/GRIP1 lit1-tk-luc reporter, luminescence; % of 3 µM dafachronic acid response; 1% of 370,000 active;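 active = activation above the mean over all tested compounds plus 3 SD, cut at about 0.9% in these data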
# DAX1 inh-1: blocks DAX1 repression of SF-1 activated StAR promoter | 1.1% of 370,000 active | inhibition, % at 6.8 µM | HEK293T StAR-luciferase reporter, SF-1/DAX-1 repression relief;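 active = inhibition above the mean over all tested compounds plus 3 SD, cut at about 3.6% in these data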;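 also: higher inhibition means more luminescence from relief of DAX-1 repression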
# DAX1 inh-2: NR0B1 (DAX1) inhibition. P51843. HEK293 Gal4-DAX1 luciferase reporter, luminescence. inhibition, % at 6.75 µM. 0.99% of 340,000 active;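 active = inhibition above the mean over all tested compounds plus 3 SD, cut at about 4.2% in these data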;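 also: inhibition shows as a rise in luminescence from relieved DAX1 repression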
# Target sequence (P51843 207-470 limits assumed): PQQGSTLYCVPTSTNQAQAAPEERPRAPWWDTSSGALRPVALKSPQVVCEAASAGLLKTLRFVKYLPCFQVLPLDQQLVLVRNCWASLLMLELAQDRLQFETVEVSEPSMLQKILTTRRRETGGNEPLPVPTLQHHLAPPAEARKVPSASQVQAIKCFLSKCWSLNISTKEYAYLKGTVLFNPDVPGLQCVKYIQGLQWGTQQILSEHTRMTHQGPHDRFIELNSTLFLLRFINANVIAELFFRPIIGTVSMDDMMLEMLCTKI
# hgDAF-12 ag: agonists of H. glycines DAF-12 nuclear receptor | AID 687014 | HEK293 GAL4-hgDAF12 UAS-luciferase reporter, agonist luminescence; normalized to butyrate control | activation, % at 6.8 µM | 1.8% of 370,000 active;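 active = activation above a cutoff set at the mean of all screened compounds plus 3 SD, cut at about 10% in these data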
# hcDAF-12 act: activates DAF-12 receptor from parasite H. contortus. HEK293 hcDAF-12 lit1-tk-luc reporter, luminescence; 0% DMSO, 100% Δ7-dafachronic acid. activation, % at 6.8 µM. 1.4% of 370,000 active;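 active = activation above the mean of all tested compounds plus 3 SD, cut at about 5.5% in these data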
# A number is an active result; - = inactive; . = no result shown.
SMILES,ssDAF-12 act,DAX1 inh-1,DAX1 inh-2,hgDAF-12 ag,hcDAF-12 act
CCOc1ccc(-n2c(SCC(=O)Nc3ccc4cn[nH]c4c3)nnc2-c2ccncc2)cc1,-,-,.,-,-
O=C(NN=C1CCCCCCCCCCC1)c1ccccc1F,-,-,-,12,-
Cc1ccc(N2C(=O)c3ccccc3NC2c2ccccc2O)cc1 (stereo not drawn),-,-,-,11.3,-
CC(C)CCNC(=O)CN(Cc1cccs1)C(=O)CCC(=O)Nc1nccs1,-,-,-,-,-
CCOC(=O)N1CCN(C(=O)COc2cc(=O)n(C)c3ccccc23)CC1,-,-,-,-,-
Cn1c(=O)c2[nH]c(C(O)c3ccc(Cl)cc3)nc2n(C)c1=O (stereo not drawn),-,-,-,-,-
O=[N+]([O-])c1cccc(/C(=N/N=C/c2ccccc2Br)C23CN4CN(CN(C4)C2)C3)c1,-,-,-,-,-
CC(C)C[C@H]1COc2cccc(F)c2S(=O)(=O)N1Cc1cn(Cc2ccc(C(F)(F)F)cc2)nn1,-,-,.,-,-
c1ccc2c(c1)oc1c(Nc3ccc(CN4CCOCC4)cc3)ncnc12,-,-,-,11,-
Cc1cc(C)c2c(N)c3ccccc3nc2n1,4.0,-,-,11,18
COC(=O)[C@]12C[C@H](CC(=O)NCc3ccc(OC)c(OC)c3)C(=O)N(Cc3ccco3)C1=C[C@H](COCc1ccccc1)O[C@@H]2C,-,-,.,-,-
C/C(=N\NC(=O)c1ccoc1C)c1cccc2ccccc12,-,-,-,13,-
COC(=O)c1cc2c(c3c4cc(C)ccc4n(S(=O)(=O)c4ccc(C)cc4)c13)C(=O)N(C)C2,-,-,.,-,-
CSc1ccccc1NC(=O)COc1ccccc1C,1.5,-,-,-,-
CC(C)C[C@H]1COc2cc(Br)ccc2S(=O)(=O)N1Cc1cn(CCC2OCCO2)nn1,-,-,.,-,-
C=CCSc1nc2ccccc2c2nc(-c3ccccc3)nn12,-,-,4.7,-,-
COc1ccc(CNC(=O)COC(=O)c2ccccc2OCC(=O)Nc2ccc(SC(F)F)cc2)cc1,-,-,6.5,-,-
CCc1nc(SCC(=O)Nc2cc(C)on2)n[nH]1,-,-,-,-,-
COc1cc(/C=C/C(=O)OC(C)C(=O)NC2CCCCC2C)cc(Cl)c1OC (stereo not drawn),-,-,6.9,-,-
O=C(Nc1ccc(OCc2ccccc2)cc1)c1cccs1,-,-,5.1,-,-
CCn1c(=O)n(CC(=O)N2CCN(c3ccc(F)cc3)CC2)c(=O)c2ccccc21,-,-,.,-,-
c1ccc(NC(c2ccccc2)c2ccncc2)cc1 (stereo not drawn),1.4,-,-,-,-
O=C(O)CSc1nnc(Cc2cccc3ccccc23)n1-c1cc(C(F)(F)F)cc(C(F)(F)F)c1,-,-,5.7,-,-
COc1ccc(C(=O)Nc2nc3ccccc3s2)cc1,-,-,-,-,-
O=C(CSc1nc(=O)n2ccccc2n1)NCCc1ccccc1,-,3.9,-,-,-
SMILES,ssDAF-12 act,DAX1 inh-1,DAX1 inh-2,hgDAF-12 ag,hcDAF-12 act
COc1ccc(/C=C/S(=O)(=O)NC2CCCC2)c(CNC(=O)OC(C)(C)C)c1,-,-,.,-,-
Nn1c(SCC(=O)Nc2ccc(OCc3ccccc3)cc2)nnc1-c1cc(-c2ccc(Cl)cc2)n[nH]1,-,-,.,-,-
CN1CCN(C(=O)CNc2ccc(C(F)(F)F)cc2[N+](=O)[O-])CC1,-,-,-,-,5.8
CN(C)c1nc(-c2ccccc2)ncc1S(=O)(=O)c1ccccc1,-,4.0,-,-,-
COC(=O)c1ccc(-c2cc3onc(-c4ccccc4)c3c(=O)n2C)cc1,-,-,-,-,-
COC(=O)c1cc(=O)n(Cc2ccc3c(c2)OCO3)c(=Nc2ccc(F)cc2)s1,-,-,-,-,-
O=C(CN1C(=O)NC2(CCCC2)C1=O)NCCN1C(=O)S/C(=C\c2ccccc2F)C1=O,-,-,-,-,-
Cc1nc2c([nH]c3ccccc32)c(=O)n1N,1.2,-,.,-,-
O=C(NNc1nc2c(F)cccc2s1)c1ccc(F)cc1,1.3,-,-,-,-
N#Cc1cccc(-n2cc(COC(=O)NCCc3ccccc3)nn2)c1,-,-,.,-,-
COc1ccc(S(=O)(=O)N2CCN(Cc3c[nH]c4ccccc34)CC2)cc1,-,-,-,-,-
O=C(COC(=O)/C=C/c1cccs1)Nc1nc(-c2ccccc2)cs1,-,-,-,-,5.8
O=C(NCCc1c[nH]c2ccccc12)OCc1cn(Cc2cc(F)ccc2F)nn1,-,-,.,-,-
CS(=O)(=O)c1ccc(C(=O)NC2CCCCC2)cc1,-,-,-,-,-
Cc1onc(-c2ccccc2)c1C(=O)NNC(=O)c1ccccc1,1.1,-,-,-,-
COc1ccc(NC(=O)CN(c2c(C)cccc2C)S(C)(=O)=O)cc1,-,-,-,-,-
CCCCn1c(N)c(N(CC(C)C)C(=O)COc2cc(C)ccc2Cl)c(=O)[nH]c1=O,-,-,-,-,-
CC(=O)c1ccc(N2Cc3ccccc3/C2=N\C(=O)Nc2ccc(Cl)cc2)cc1,-,-,-,12.2,-
O=C(Nc1ccc(C(=O)c2ccccc2)cc1)c1ccccc1,-,-,-,11.2,-
Cc1ccc(-n2ncc3c(SCc4ccccc4)ncnc32)cc1,-,-,-,12,6.5
O=C(Nc1cnc2ccccn2c1=O)c1ccc(Cl)cc1,-,-,-,13,-
Cc1cccc(C)c1NC(=O)C1CCCN1S(=O)(=O)c1cccc2cccnc12 (stereo not drawn),-,-,.,-,-
CCOC(=O)C(c1nc2ccccc2[nH]1)n1c(-c2ccccn2)nc2ccccc21 (stereo not drawn),-,-,.,-,6.5
CC(Sc1nnc(NC2CC2)s1)C(=O)Nc1ccc(S(N)(=O)=O)cc1 (stereo not drawn),-,-,-,-,-
COc1ccc(CCC(=O)Nc2c(-c3ccc(N(C)C)cc3)[nH][nH]c2=O)cc1,-,-,.,-,-
SMILES,ssDAF-12 act,DAX1 inh-1,DAX1 inh-2,hgDAF-12 ag,hcDAF-12 act
COc1ccc(/C(O)=C/c2nc3ccc(C(=O)NCCc4cccc(C)c4)cc3[nH]c2=O)cc1OC,-,-,-,-,-
Cc1[nH]n(-c2ccccc2)c(=O)c1N=Nc1ccc(C(=O)O)cc1,-,-,-,-,-
c1ccc(-c2nnc(-c3ccccn3)nn2)nc1,-,-,-,13,-
CN(Cc1ccccc1)S(=O)(=O)c1cccc(C(=O)OCc2ccccc2Cl)c1,-,-,.,-,-
COc1ccccc1NC(=O)N(C)C[C@H]1Oc2ncc(Br)cc2C(=O)N([C@H](C)CO)C[C@H]1C,1.1,-,4.7,-,-
Cc1ccc2nc(-c3cccc(Br)c3)c(Cc3ccccc3)n2c1,1.9,4.2,.,-,8.1
Cc1cccc(NC(=O)CCc2c(C)nn(-c3ccc(N4CCCCC4)nn3)c2C)c1,-,3.8,-,-,-
COc1c(O)ccc(/C=N\NC(=O)c2ccc3c(c2)OCO3)c1[N+](=O)[O-],-,-,5.5,-,-
Cc1occc1C(=O)OCC(=O)Nc1ccc(F)cc1,-,-,-,11,-

# Screening results (PubChem)
